Laboratory results as given in PubChem BioAssay (NCATS).
A number with no mark means an inactive call. Inconclusive results are not listed. Activity calls are given as the source filed them. Unless noted, calls follow the shape of the dose curve; as a rule, active = well fitted curve in the direction sought with a large enough effect; inconclusive = small, poorly fitted or top-dose-only effect, or another doubt; inactive = no such curve, though single readings can be large; an effect the other way counts as inactive or inconclusive.

Assays:
[1] = molecular target: Lysosomal acid glucosylceramidase (Homo sapiens) (UniProt P04062); assay: Glucocerebrosidase-p2 (AID 348; in the data active = potency below about 10 µM; also: potency is read from the fitted curve at half-maximal effect); conditions: purified GBA, blue fluorogenic substrate, 40 min
In short: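 Compounds titrated from 0.6 nM upwards against 0.2 nM enzyme in pH 5.9 citric acid/KH2PO4, taurocholate, tween-20; blue fluorogenic substrate 80 uM, 40 min room temperature, stopped and read Ex 365/Em 440 for AC50.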

[2] = AP1 Signaling Pathway (AID 357; active = well fitted curve in either direction with a large enough effect, not every such curve was filed as active;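 also: ME-180 reporter cells stimulated with EGF at its EC50 level; % is scaled to controls: 0 for no effect and ±100 for the full control effect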); conditions: ME-180 AP-1-bla reporter, EGF-induced, beta-lactamase ratio, 5 h; at 7.69 µM (top of the series) unless noted
In short: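 Modulation of EGF-driven AP-1 transcription was assessed with a beta-lactamase reporter in ME-180 cells. Compound and EC50 EGF were co-incubated 5 hours at 37 °C before 2.5-hour CCF4 loading at room temperature and dual-emission reading.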

[3] = molecular target: Cytochrome P450 1A2 (Homo sapiens) (UniProt P05177); assay: p450-cyp1a2 (AID 410; calls by dose curve; also: potency is read from the fitted curve at half-maximal effect;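 as to activity change, negative = inhibition: -100% = full effect of reference inhibitor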)
In short: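 Inhibition was calculated relative to 57 uM furafylline (full inhibition). The reaction used human CYP1A2 at 20nM with Luciferin-ME at its Km, 100uM, driven by an NADPH-regenerating system for 60 min at room temperature.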

[4] = NFAT Signaling Pathway (AID 444; active = well fitted curve in either direction with a large enough effect, not every such curve was filed as active;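 also: carbachol stimulus at about its EC50 of 1 µM final; % is scaled to controls: 0 for no effect and ±100 for the full control effect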); conditions: Jurkat NFAT-bla M1, carbachol, beta-lactamase ratio, 5 h; at 7.69 µM (top of the series) unless noted
In short: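 Read-out: CCF4 FRET ratio (460 nm/530 nm) after 1 h RT dye loading, used for %activity and AC50 from titration series. Cells: Jurkat NFAT-β-lactamase/M1 line, treated with compound plus 1 uM carbachol for 5 h, 37 °C.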

[5] = Stat Signaling Pathway (AID 446; active = well fitted curve in either direction with a large enough effect, not every such curve was filed as active;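 also: ME-180 cervical cancer cells given 40 pM IL-6 alongside compound; SIE-controlled beta-lactamase reporter measured as 460/530 nm FRET emission ratio; % is scaled to controls: 0 for no effect and ±100 for the full control effect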); conditions: ME-180 SIE beta-lactamase reporter, IL-6 stimulated, 5 h; at 7.69 µM (top of the series) unless noted
In short: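 ME-180 cells carrying a SIE-driven beta-lactamase reporter are stimulated with 40 pM IL-6 for 5 h at 37C in the presence of compound. The 460/530 nm FRET substrate ratio is read after 2.5 h at RT. Data are normalised to 300 pM IL-6 and to 125 nM JAK inhibitor controls.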

[6] = molecular target: Glucocorticoid receptor (Homo sapiens) (UniProt P04150); assay: GR-GFP Redistribution (AID 450;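 active = compounds whose dose series gives a full or clear partial fitted curve of increased nuclear translocation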; also: potency is read from the fitted curve at half-maximal effect); conditions: U2OS GR-GFP nuclear translocation, laser cytometry, 2 h
[7] = molecular target: Glucocorticoid receptor (Homo sapiens) (UniProt P04150); assay: GR-EFC Redistribution (AID 451; calls by dose curve; also: potency is read from the fitted curve at half-maximal effect); conditions: CHO-K1 GR-EFC translocation, beta-gal luminescence, 2 h
In short: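 Translocation of GR-ED fusion to nuclear EA restores b-gal, read by luminescence after 1 h room-temperature detection. Engineered CHO-K1 biosensor cells, 1,000/well, exposed 2 h at 37 C to titrations up to 46 uM final.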

[8] = molecular target: Mitogen-activated protein kinase 10 (Mus musculus) (UniProt Q61831); assay: JNK3 AlphaScreen Assay (AID 530; active = well fitted curve in either direction with a large enough effect, not every such curve was filed as active;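 also: kinase came from lysate of stimulated human HepG2 cells; signal reports phosphorylation of biotinylated GST-cJun 1-79 at Ser73 with 10 µM ATP; % is scaled to controls: 0 for no effect and ±100 for the full control effect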)
In short: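 Room-temperature AlphaScreen kinase assay; pre-activated HepG2 lysate as JNK3 source, biotin-GST-cJun(1-79) substrate, 10 uM ATP, compound 15 min preincubation.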

[9] = molecular target: 3',5'-cyclic-AMP phosphodiesterase 4B (Homo sapiens) (UniProt Q07343); assay: qHTS Assay for Inhibitors of PDE-IV (AID 607; active = well fitted activation curve with a large enough effect in the main read-out, with a control signal flat, not every such curve was filed as active; also: % of control where 0% means no effect)
In short: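 HEK293 ACTOne cells with CNG channel (1000/well), endogenous PDE4; membrane potential dye, compounds up to 22.9 uM final. Fluorescence Ex 535/Em 590; RO 20-1724 (100 uM final) as reference.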

[10] = molecular target: Cytochrome P450 3A4 (Homo sapiens) (UniProt P08684); assay: qHTS Assay for Inhibitors and Substrates of Cytochrome P450 3A4 (AID 884); also: potency is read from the fitted curve at half-maximal effect; nearly all actives have a fitted effect of over 50% in size
In short: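 20 nM human CYP3A4 with 25 uM Luciferin-PPXE (at KM) in 200 mM KPO4, preincubated 10 min with compound; NADPH regeneration started a 60 min RT reaction. Luciferin detected by luminescence, normalized to 57 uM ketoconazole as full inhibition.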

[11] = molecular target: Cytochrome P450 3A4 (Homo sapiens) (UniProt P08684); assay: qHTS Assay for Activators of Cytochrome P450 3A4 (AID 885); also: nearly all actives have a fitted effect of over 65% in size
In short: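 Human CYP3A4 (20 nM) with Luciferin-PPXE at 25 uM (its KM) in 200 mM KPO4; 10 min compound preincubation, then NADPH regeneration and 60 min reaction at RT. Luciferin read by luminescence; normalized to 57 uM ketoconazole full inhibition.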

[12] = molecular target: Dual specificity protein kinase CLK4 (Homo sapiens) (UniProt Q9HAZ1); assay: qHTS Assay for Inhibitors of CDC-like Kinase 4 (Kinase-Glo Assay) (AID 1770); also: nearly all actives have a fitted effect of over 65% in size; also: potency is read from the fitted curve at half-maximal effect
In short: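 Recombinant human Clk4 (25 nM) phosphorylated RS repeat peptide (100 uM) with 1 uM ATP in Tris pH 7.5/MgCl2/EGTA/DTT/Triton buffer for 4.5 h at room temperature. Residual ATP was quantified by Kinase-Glo luciferase luminescence.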

[13] = molecular target: Dual specificity protein kinase CLK4 (Homo sapiens) (UniProt Q9HAZ1); assay: qHTS Assay for Inhibitors of CDC-like Kinase 4 (ADP-Glo Assay) (AID 1771); also: nearly all actives have a fitted effect of over 70% in size; also: potency is read from the fitted curve at half-maximal effect
In short: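 Kinase reaction: Clk4 at 25 nM, RS repeat peptide substrate at 100 uM, ATP at 1 uM, 1 hr, room temperature. Product ADP detected as luciferase signal via ADP-Glo.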

[14] = molecular target: Dual specificity protein kinase CLK4 (Homo sapiens) (UniProt Q9HAZ1); assay: qHTS Assay for Inhibitors of CDC-like Kinase 4 (ADP-FP Assay) (AID 1795); also: nearly all actives have a fitted effect of over 60% in size; also: potency is read from the fitted curve at half-maximal effect
In short: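 Recombinant human Clk4 (6.25 nM) phosphorylated RS repeat peptide (100 uM) with 1 uM ATP in Tris pH 7.5/MgCl2/EGTA/DTT/Triton buffer for one hour. ADP was quantified by Transcreener competitive fluorescence polarization against an ADP calibration curve.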

[15] = molecular target: Ubiquitin carboxyl-terminal hydrolase 1 (Homo sapiens) (UniProt O94782); assay: Inhibitors of USP1/UAF1: Pilot qHTS (AID 504865);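 also: rhodamine fluorescence freed from ubiquitin-rhodamine substrate followed over time; top concentration of the series differs between compounds; % is scaled to controls: 0 for no effect and ±100 for the full control effect; nearly all actives have a fitted effect of over 35% in size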
In short: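 USP1/UAF1 complex (1nM) preincubated with compound 15 min at room temperature, then Ub-Rho substrate (150nM final) added. Fluorescence read kinetically at 480/540 nm, 6 reads every 60 seconds. Buffer: 50mM HEPES pH 7.8, 0.5mM EDTA, 0.1 mg/ml BSA, 1mM TCEP, 0.01% Tween-20.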

[16] = Primary qHTS for small molecule stabilizers of the endoplasmic reticulum resident proteome: Secreted ER Calcium Modulated Protein (SERCaMP) assay (AID 1508630); also: % is scaled to controls: 0 for no effect and ±100 for the full control effect
In short: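 GLuc-SERCaMP-expressing SH-SY5Y cells, pretreated 16 h with compound, are challenged with thapsigargin to empty ER calcium stores; after 4 h, coelenterazine is added directly to the medium and luminescence is imaged.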

[17] = molecular target: Cytochrome P450 2C19 (Homo sapiens) (UniProt P33261); assay: qHTS Assay for Inhibitors and Substrates of Cytochrome P450 2C19 (AID 899); also: potency is read from the fitted curve at half-maximal effect; nearly all actives have a fitted effect of over 60% in size
In short: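 5nM enzyme + 10uM Luciferin-H EGE (=KM), 50mM KPO4; cpd pin-transferred, 10 min 37C; NADPH regen, 60 min 37C; stopped w/ luciferin detection reagent, 20 min; luminescence. Normalized to 57uM ketoconazole (AC100).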

[18] = molecular target: Cytochrome P450 2C9 (Homo sapiens) (UniProt P11712); assay: qHTS Assay for Inhibitors and Substrates of Cytochrome P450 2C9 (AID 883); also: nearly all actives have a fitted effect of over 60% in size; also: potency is read from the fitted curve at half-maximal effect
In short: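 Inhibition of CYP2C9 is scored as loss of luminescence, with 57uM sulphaphenazole defining 100% inhibition. Substrate Luciferin-H is used at 100uM, equal to its KM; enzyme at 10nM in 25mM KPO4, 60 min at 37C with NADPH regeneration.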

Chain of Cytochrome P450 2C19 (Homo sapiens) (P33261 whole entry, looked up): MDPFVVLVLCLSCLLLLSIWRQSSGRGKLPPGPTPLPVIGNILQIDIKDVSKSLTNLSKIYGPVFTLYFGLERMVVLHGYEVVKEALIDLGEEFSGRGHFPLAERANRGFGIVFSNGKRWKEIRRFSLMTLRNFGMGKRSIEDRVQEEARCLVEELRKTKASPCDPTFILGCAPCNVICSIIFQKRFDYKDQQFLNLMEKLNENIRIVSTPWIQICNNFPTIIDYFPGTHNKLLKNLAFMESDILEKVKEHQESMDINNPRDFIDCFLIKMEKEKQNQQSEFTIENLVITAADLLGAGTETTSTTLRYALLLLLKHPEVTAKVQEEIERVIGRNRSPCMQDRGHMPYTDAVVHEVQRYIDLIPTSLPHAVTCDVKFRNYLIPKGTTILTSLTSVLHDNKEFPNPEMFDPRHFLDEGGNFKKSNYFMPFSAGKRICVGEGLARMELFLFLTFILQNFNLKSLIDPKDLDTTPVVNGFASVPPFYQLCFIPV
Chain of 3',5'-cyclic-AMP phosphodiesterase 4B (Homo sapiens) (Q07343 whole entry, looked up): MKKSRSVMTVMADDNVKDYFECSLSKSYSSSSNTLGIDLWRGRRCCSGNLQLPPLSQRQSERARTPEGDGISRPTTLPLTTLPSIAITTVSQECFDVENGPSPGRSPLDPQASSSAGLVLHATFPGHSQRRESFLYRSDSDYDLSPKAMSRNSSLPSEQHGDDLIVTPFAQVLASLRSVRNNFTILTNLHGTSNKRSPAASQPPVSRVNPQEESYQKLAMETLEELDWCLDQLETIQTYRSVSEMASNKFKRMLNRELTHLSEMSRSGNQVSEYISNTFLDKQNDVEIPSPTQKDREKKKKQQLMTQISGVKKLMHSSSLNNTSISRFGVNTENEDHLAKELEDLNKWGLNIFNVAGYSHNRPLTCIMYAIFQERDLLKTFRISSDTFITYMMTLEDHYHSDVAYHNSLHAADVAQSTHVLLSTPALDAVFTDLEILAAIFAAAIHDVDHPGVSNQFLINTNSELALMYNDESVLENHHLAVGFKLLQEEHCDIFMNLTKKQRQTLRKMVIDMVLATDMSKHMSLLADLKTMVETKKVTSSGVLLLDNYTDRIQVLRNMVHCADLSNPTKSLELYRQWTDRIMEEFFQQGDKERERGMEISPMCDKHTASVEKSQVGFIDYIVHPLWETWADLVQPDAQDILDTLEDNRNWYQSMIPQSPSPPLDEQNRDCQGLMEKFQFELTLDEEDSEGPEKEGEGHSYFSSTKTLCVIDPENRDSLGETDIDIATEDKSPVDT
Chain of Ubiquitin carboxyl-terminal hydrolase 1 (Homo sapiens) (O94782 whole entry, looked up): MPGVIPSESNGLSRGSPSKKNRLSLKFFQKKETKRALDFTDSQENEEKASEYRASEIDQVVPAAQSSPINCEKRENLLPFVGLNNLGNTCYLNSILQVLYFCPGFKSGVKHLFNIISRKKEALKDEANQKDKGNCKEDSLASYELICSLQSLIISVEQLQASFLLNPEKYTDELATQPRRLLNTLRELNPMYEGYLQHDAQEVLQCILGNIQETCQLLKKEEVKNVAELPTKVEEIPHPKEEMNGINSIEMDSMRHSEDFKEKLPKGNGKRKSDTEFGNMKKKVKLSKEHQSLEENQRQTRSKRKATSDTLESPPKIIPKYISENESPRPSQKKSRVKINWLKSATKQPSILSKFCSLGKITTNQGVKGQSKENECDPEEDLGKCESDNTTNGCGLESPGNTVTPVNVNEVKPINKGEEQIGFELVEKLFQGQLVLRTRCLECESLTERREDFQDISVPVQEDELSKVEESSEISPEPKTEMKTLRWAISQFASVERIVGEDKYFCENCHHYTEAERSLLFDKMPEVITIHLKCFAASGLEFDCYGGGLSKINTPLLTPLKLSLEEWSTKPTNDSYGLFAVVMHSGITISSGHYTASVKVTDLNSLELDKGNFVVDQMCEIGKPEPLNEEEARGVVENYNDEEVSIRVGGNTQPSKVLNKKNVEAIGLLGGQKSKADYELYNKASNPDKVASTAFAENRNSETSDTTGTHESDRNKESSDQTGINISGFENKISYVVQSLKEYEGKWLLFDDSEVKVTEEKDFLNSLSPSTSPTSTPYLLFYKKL
Chain of Cytochrome P450 3A4 (Homo sapiens) (P08684 whole entry, looked up): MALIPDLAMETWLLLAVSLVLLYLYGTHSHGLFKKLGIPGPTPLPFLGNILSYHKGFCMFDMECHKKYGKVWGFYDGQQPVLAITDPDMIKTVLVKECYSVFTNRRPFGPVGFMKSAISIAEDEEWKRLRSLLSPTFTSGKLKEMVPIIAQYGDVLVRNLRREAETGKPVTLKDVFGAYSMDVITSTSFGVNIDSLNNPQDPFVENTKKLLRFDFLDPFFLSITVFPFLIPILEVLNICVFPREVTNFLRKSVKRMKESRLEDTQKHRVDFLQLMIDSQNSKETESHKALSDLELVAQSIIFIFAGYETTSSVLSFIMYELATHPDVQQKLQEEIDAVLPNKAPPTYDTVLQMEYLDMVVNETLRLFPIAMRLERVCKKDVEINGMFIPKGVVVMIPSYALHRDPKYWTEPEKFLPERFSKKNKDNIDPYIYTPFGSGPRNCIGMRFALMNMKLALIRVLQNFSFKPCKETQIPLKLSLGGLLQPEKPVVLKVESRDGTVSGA
Chain of Lysosomal acid glucosylceramidase (Homo sapiens) (P04062 whole entry, looked up): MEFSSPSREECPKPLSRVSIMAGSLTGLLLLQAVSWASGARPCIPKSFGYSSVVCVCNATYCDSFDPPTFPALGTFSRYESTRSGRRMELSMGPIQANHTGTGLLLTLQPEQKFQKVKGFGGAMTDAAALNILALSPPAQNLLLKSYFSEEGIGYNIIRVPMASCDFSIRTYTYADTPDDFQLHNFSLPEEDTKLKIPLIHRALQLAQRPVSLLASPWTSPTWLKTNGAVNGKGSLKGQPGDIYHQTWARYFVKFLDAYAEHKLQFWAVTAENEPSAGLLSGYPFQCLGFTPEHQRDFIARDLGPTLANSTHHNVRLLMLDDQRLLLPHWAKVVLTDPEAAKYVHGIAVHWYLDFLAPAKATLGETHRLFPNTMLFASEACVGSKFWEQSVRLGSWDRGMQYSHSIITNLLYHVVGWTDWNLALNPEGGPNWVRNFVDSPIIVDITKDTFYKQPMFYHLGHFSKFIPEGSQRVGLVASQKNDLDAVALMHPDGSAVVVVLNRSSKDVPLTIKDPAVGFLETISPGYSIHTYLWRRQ
Chain of Dual specificity protein kinase CLK4 (Homo sapiens) (Q9HAZ1 whole entry, looked up): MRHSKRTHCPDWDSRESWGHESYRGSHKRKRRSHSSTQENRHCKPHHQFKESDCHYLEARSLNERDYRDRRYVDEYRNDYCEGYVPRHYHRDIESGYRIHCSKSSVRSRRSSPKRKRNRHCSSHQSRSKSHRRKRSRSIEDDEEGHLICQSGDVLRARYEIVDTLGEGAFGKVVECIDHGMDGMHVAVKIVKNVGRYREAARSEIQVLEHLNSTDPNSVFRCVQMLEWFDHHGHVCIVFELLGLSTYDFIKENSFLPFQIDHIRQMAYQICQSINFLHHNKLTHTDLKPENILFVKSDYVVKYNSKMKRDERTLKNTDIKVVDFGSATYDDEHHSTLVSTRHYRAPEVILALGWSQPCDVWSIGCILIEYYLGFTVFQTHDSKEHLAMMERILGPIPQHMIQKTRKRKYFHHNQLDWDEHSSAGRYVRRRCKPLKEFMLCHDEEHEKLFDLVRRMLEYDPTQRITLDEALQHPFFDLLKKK
Chain of Cytochrome P450 1A2 (Homo sapiens) (P05177 whole entry, looked up): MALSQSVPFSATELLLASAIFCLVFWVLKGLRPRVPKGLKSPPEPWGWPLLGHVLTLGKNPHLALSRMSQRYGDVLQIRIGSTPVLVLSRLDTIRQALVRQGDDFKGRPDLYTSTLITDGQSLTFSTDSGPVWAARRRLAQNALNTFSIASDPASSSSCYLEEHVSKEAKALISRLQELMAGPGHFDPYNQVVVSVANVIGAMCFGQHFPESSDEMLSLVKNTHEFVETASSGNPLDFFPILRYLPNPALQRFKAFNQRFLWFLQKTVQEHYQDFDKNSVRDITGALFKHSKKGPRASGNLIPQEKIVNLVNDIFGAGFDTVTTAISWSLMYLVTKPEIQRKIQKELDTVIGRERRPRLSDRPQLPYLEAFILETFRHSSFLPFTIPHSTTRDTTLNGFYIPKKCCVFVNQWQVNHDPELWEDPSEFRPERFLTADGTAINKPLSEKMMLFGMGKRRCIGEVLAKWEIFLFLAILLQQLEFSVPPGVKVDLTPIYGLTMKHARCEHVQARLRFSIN
Chain of Glucocorticoid receptor (Homo sapiens) (P04150 whole entry, looked up, the tested form may be a part): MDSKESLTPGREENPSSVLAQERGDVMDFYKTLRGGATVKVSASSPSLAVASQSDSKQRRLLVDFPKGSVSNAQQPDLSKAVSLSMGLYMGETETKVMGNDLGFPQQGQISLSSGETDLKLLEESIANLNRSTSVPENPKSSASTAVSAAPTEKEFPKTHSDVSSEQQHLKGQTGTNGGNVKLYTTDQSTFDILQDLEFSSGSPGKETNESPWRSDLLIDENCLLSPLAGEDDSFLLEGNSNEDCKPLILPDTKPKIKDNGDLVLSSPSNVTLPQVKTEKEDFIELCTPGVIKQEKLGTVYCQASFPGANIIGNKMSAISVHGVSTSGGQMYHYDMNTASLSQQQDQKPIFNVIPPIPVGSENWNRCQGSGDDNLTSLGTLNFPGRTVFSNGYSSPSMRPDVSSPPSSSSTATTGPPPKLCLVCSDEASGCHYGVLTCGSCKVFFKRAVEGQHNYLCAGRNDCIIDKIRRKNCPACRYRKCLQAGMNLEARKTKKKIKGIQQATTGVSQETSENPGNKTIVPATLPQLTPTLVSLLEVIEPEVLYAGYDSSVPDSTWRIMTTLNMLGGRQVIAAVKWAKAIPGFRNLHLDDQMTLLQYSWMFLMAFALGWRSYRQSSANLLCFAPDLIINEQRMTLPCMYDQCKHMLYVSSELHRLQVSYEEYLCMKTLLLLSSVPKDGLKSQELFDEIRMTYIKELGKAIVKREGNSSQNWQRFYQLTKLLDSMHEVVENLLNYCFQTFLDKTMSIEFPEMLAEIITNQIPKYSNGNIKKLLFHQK

CNc1ncncc1-c1ccccc1C
Potency [1]: > 11.4 µM
activity change, negative = inhibition [2]: 7.16%
Potency [3]: 12.6 µM (active)
activity change, negative = inhibition [4]: 9.64%
activity, negative = inhibition [5]: 2.49%
Potency [6]: > 46 µM
Potency [7]: > 46 µM
Potency [8]: inactive
Potency [9]: inactive
Potency [10]: 0.631 µM (active)
Potency [11]: inactive
Potency [12]: inactive
Potency [13]: inactive
Potency [14]: inactive
Potency [15]: inactive
outcome [16]: inactive

FC(F)(F)c1ccccc1-c1cncnc1NCc1cccnc1
Potency [1]: > 11.4 µM
activity change, negative = inhibition [2]: -13.4%
Potency [3]: 20 µM (active)
activity change, negative = inhibition [4]: -6.58%
activity, negative = inhibition [5]: -1.05%
Potency [6]: > 46 µM
Potency [7]: > 46 µM
Potency [8]: inactive
Potency [9]: inactive
Potency [10]: 0.631 µM (active)
Potency [11]: inactive
Potency [17]: 2.51 µM (active)
Potency [12]: inactive
Potency [13]: inactive
Potency [14]: inactive
Potency [15]: inactive
outcome [16]: inactive

COc1ccc(-n2c(=O)c(-c3ccccc3)nc3cncnc32)cc1
Potency [1]: > 11.4 µM
activity change, negative = inhibition [2]: -26.7%
Potency [3]: 3.98 µM (active)
activity change, negative = inhibition [4]: 8.64%
activity, negative = inhibition [5]: -9.27%
Potency [6]: > 9.22 µM
Potency [7]: > 46 µM
Potency [8]: inactive
Potency [9]: inactive
Potency [11]: inactive
Potency [12]: inactive
Potency [13]: inactive
Potency [14]: inactive
Potency [15]: inactive
outcome [16]: inactive

Cn1c(=O)c(-c2ccccc2)nc2cnc(OCc3ccccc3)nc21
Potency [1]: > 11.4 µM
activity change, negative = inhibition [2]: -1.1%
Potency [3]: 1.58 µM (active)
activity change, negative = inhibition [4]: 4.72%
activity, negative = inhibition [5]: -3.56%
Potency [6]: > 9.22 µM
Potency [7]: > 46 µM
Potency [8]: inactive
Potency [9]: inactive
Potency [11]: inactive
Potency [12]: inactive
Potency [13]: inactive
Potency [14]: inactive
Potency [15]: inactive
outcome [16]: inactive

COc1ccc(Oc2ncc3nc(-c4cn(C)c5ccccc45)c(=O)n(C)c3n2)cc1
Potency [1]: > 11.4 µM
activity change, negative = inhibition [2]: -24.2%
Potency [3]: inactive
activity change, negative = inhibition [4]: -8.09%
activity, negative = inhibition [5]: 1.51%
Potency [6]: > 9.22 µM
Potency [7]: > 46 µM
Potency [8]: inactive
Potency [9]: inactive
Potency [18]: inactive
Potency [11]: inactive
Potency [12]: inactive
Potency [13]: inactive
Potency [14]: inactive
Potency [15]: inactive
outcome [16]: inactive

O=c1c(-c2ccccc2)nc2cnc(Oc3cccc(Cl)c3)nc2n1C1CC1
Potency [1]: > 11.4 µM
activity change, negative = inhibition [2]: -15.1%
Potency [3]: 1.58 µM (active)
activity change, negative = inhibition [4]: 10.9%
activity, negative = inhibition [5]: -5.81%
Potency [6]: > 9.22 µM
Potency [7]: > 46 µM
Potency [8]: inactive
Potency [9]: inactive
Potency [18]: 0.251 µM (active)
Potency [12]: inactive
Potency [13]: inactive
Potency [14]: inactive
Potency [15]: inactive
outcome [16]: inactive

CCNc1ncc2nc(-c3ccc(OC)cc3)c(=O)n(CCC#N)c2n1
Potency [1]: > 11.4 µM
activity change, negative = inhibition [2]: -5.2%
Potency [3]: 10 µM (active)
activity change, negative = inhibition [4]: -15.6%
activity, negative = inhibition [5]: -7.35%
Potency [6]: > 9.22 µM
Potency [7]: > 46 µM
Potency [8]: inactive
Potency [9]: inactive
Potency [11]: inactive
Potency [12]: inactive
Potency [13]: inactive
Potency [14]: inactive
Potency [15]: inactive
outcome [16]: inactive

COc1ccccc1CNc1ccnc(-c2cccc(C#N)c2)n1
Potency [1]: > 11.4 µM
activity change, negative = inhibition [2]: -13.8%
Potency [3]: 0.794 µM (active)
activity change, negative = inhibition [4]: 8.07%
activity, negative = inhibition [5]: -11.8%
Potency [6]: > 46 µM
Potency [7]: > 46 µM
Potency [8]: inactive
Potency [9]: inactive
Potency [10]: 3.98 µM (active)
Potency [11]: inactive
Potency [17]: 3.98 µM (active)
Potency [12]: 7.94 µM (active)
Potency [13]: 7.94 µM (active)
Potency [14]: 3.16 µM (active)
Potency [15]: inactive
outcome [16]: inactive

COc1ccc(-n2c(=O)c(-c3cccc(Cl)c3)nc3cncnc32)cc1
Potency [1]: > 11.4 µM
activity change, negative = inhibition [2]: -20.5%
Potency [3]: 1 µM (active)
activity change, negative = inhibition [4]: -14.1%
activity, negative = inhibition [5]: -4.36%
Potency [6]: > 9.22 µM
Potency [7]: > 46 µM
Potency [8]: inactive
Potency [9]: inactive
Potency [11]: inactive
Potency [12]: inactive
Potency [13]: inactive
Potency [14]: inactive
Potency [15]: inactive
outcome [16]: inactive

COc1ccc(CNc2ncncc2-c2ccccc2C(F)(F)F)c(OC)c1
Potency [1]: > 11.4 µM
activity change, negative = inhibition [2]: -23.4%
Potency [3]: 15.8 µM (active)
activity change, negative = inhibition [4]: -7.18%
activity, negative = inhibition [5]: 2.4%
Potency [6]: > 46 µM
Potency [7]: > 46 µM
Potency [8]: inactive
Potency [9]: inactive
Potency [10]: 0.316 µM (active)
Potency [11]: inactive
Potency [17]: 1.58 µM (active)
Potency [12]: inactive
Potency [13]: inactive
Potency [14]: inactive
Potency [15]: inactive
outcome [16]: inactive

COc1ccc(CNc2cc(-c3cccnc3)ncn2)c(OC)c1
Potency [1]: > 11.4 µM
activity change, negative = inhibition [2]: -14.6%
Potency [3]: 1.26 µM (active)
activity change, negative = inhibition [4]: 10.5%
activity, negative = inhibition [5]: 2.95%
Potency [6]: > 46 µM
Potency [7]: > 46 µM
Potency [8]: inactive
Potency [9]: inactive
Potency [10]: 1.58 µM (active)
Potency [11]: inactive
Potency [12]: 8.91 µM (active)
Potency [13]: 8.91 µM (active)
Potency [14]: 10 µM (active)
Potency [15]: inactive
outcome [16]: inactive
